# Screening results from PubChem BioAssay.
# BAZ2B block: BAZ2B (human) inhibition | 360,000 compounds, 4.4% hits | AlphaScreen BAZ2B-H3K14Ac peptide displacement | Potency, µM (highest dose often 114 µM), for inactives: at the highest dose activity change, negative = inhibition, actives largely listed as inhibitors | Q9UIF8; note: % is set by controls: 0 for no effect and ±100 for the full control effect; nearly all actives have a fitted effect of over 60% in size
#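 Protein-peptide AlphaScreen: BAZ2B 50 nM, b-H3K14Ac 50 nM, 1x PBS pH 7.4 + 0.01% Tween-20. Preincubation 30 min RT; cpd 30 min RT (top 110 uM); beads 20 min RT, light-protected.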
# L3MBTL1 block: L3MBTL1 (human) inhibition; 230,000 compounds, 0.66% hits; AID 485360; Potency, µM (titrated, usually from 57.1 µM), without a hit: at the top dose activity, negative = inhibition, hits mostly inhibitors; Q9Y468; AlphaScreen L3MBTL1–H3K9me1 peptide binding; note: % is set by controls: 0 for no effect and ±100 for the full control effect; nearly all actives have a fitted effect of over 60% in size
# Target sequence (Q9Y468 whole entry, looked up): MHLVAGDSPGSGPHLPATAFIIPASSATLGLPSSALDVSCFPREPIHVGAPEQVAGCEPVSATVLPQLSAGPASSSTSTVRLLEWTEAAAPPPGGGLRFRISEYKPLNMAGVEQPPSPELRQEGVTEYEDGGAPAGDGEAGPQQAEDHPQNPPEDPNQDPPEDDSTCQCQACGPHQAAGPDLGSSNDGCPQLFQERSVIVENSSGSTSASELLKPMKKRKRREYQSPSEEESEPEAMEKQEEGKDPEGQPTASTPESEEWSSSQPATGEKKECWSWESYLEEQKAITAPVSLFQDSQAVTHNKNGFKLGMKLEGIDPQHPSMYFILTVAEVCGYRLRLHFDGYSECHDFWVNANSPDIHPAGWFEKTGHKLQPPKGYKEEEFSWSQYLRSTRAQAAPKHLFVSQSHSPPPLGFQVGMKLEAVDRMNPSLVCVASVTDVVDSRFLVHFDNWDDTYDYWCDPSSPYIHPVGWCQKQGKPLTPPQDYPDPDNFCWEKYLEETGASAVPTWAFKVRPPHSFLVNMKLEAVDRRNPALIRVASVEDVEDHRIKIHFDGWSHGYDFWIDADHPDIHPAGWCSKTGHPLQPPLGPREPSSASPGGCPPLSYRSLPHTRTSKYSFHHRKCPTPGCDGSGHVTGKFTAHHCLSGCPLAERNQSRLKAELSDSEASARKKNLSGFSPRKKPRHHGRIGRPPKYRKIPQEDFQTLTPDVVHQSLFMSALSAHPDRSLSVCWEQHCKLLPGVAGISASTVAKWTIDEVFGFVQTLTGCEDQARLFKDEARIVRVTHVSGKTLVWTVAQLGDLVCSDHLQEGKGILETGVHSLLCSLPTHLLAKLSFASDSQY
#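 L3MBTL1 50 nM + b-AHA-H3(1-15)K9me1 75 nM, 30 min RT; compound added, 30 min RT; streptavidin donor/Ni-chelate acceptor beads 10 ug/mL each final, 30 min RT dark; AlphaScreen read.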
# G9a inh: G9a (human) methyltransferase inhibition; Q96KQ7; G9a H3K9 monomethylation, AlphaScreen, 2 h; Potency, µM (titrated, usually from 102 µM), for the others: at the top dose activity, negative = inhibition, most hits filed as inhibitors; 350,000 compounds, 8.8% hits; note: % is set by controls: 0 for no effect and ±100 for the full control effect; nearly all actives have a fitted effect of over 75% in size
#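 Step 1: enzyme (final 20 nM) with compound, 15 min RT. Step 2: substrate peptide 500 nM and SAM 20 uM, 2 h RT. Step 3: anti-H3K9me1 antibody and AlphaScreen beads, 10 min, then plate read.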
# HP1b binding inh: HP1-beta chromodomain-methylated histone interaction inhibition | P83916 | AlphaScreen HP1-beta / biotin-H3K9me3 peptide binding | Potency, µM (doses to about 114 µM), inactives show top-dose activity change, negative = inhibition, actives largely listed as inhibitors | 390,000 compounds, 0.56% hits | AID 540317; note: nearly all actives have a fitted effect of over 70% in size
#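 AlphaScreen: HP1-beta (50 nM) preformed 30 min with biotin-H3(1-18)K9me3 peptide (50 nM) in PBS pH 7.4, 0.01% Tween-20. Compound added for 30 min at RT, then streptavidin donor/nickel chelate acceptor beads (10 ug/mL) for 30 min.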
# JMJD2A Tudor: inhibitors of human JMJD2A Tudor domain; O75164; AlphaScreen JMJD2A-Tudor / H3K4me3 peptide binding; Potency, µM (top dose mostly 114 µM), without a hit: at the top dose activity change, negative = inhibition, hits mostly inhibitors; 390,000 compounds, 4.4% hits; AID 504339; note: % is set by controls: 0 for no effect and ±100 for the full control effect; nearly all actives have a fitted effect of over 50% in size
# The depositor's hits bear a star; u = inconclusive; x = no result given; [ ] = another dose, or the depositor's remark. Hits are enriched below; roughly 11% of the tested compounds scored in any of these assays. Calls come from the whole dose curve; as a rule, active = well fitted inhibition curve with a large enough effect; inconclusive = small, poorly fitted or top-dose-only effect; inactive = no such curve, though single readings can be large or run the other way. Potency is the fitted concentration of half-maximal effect.
SMILES,BAZ2B block,L3MBTL1 block,G9a inh,HP1b binding inh,JMJD2A Tudor
COc1ccc2c(c1OC)C(=O)N1c3ccccc3C(=O)N(Cc3ccco3)C21 (stereo unspecified),x,x,x,38.6%,-27.7%
CCCc1cc(=O)n2[nH]c(C)nc2n1,-31.8%,x,-40.3%[12.7 µM],38.8%,-28.8%
O=c1c(O[C@@H]2O[C@H](CO)[C@@H](O)[C@H](O)[C@H]2O)c(-c2ccc(O)c(O)c2)oc2cc(O)cc(O)c12,-28.4%,x,8.91µM*,x,x
COc1ccc(N2CCN(C(=O)c3ccc(CNS(=O)(=O)c4cc(C)ccc4C)cc3)CC2)cc1,u,x,31.6µM*,-14.9%,u
O=C1CCCN1c1ccc(C(=O)N(Cc2nnc(-c3ccccc3Cl)o2)C2CC2)cc1,6.6%,2.2%,12.6µM*,29.6%,-10.3%
O=C(O)Cc1sc(Nc2cccc3ccccc23)nc1-c1ccc(Cl)cc1,u,x,25.1µM*,1.1%,-28.5%
O=C1NC(=S)N/C1=C\c1ccc(N2CCOCC2)cc1,-8.6%,25.3%,u,0.1%,20µM*
CCCC(=O)Nc1nc2nc(-c3ccccc3)cc(=O)n2[nH]1,20.8%,x,17.2%,23.6%,-22.7%
Cc1ccc(NC(=O)CCn2c(=O)[nH]c3ccsc3c2=O)cc1,-9.6%,36.5%,1.7%,36.3%,-14.7%
Cc1ccc([N+](=O)[O-])cc1S(=O)(=O)Nc1ccc(O)c(Sc2ncn[nH]2)c1,-3.5%,x,x,24.9%,-19.2%
COc1ccc(N2C(=O)[C@@H]3[C@H](C2=O)[C@H]2c4ccccc4C=CN2[C@@H]3C(C)=O)cc1,u,-5.7%,8.91µM*,-14.0%,u
O=C(c1nnsc1S(=O)c1ccc(Cl)cc1)N1CCOCC1 (stereo unspecified),-1.5%,-20.6%,31.6µM*,u,7.08µM*
COc1cccc(CNS(=O)(=O)c2cc3[nH]c(=O)c(=O)[nH]c3cc2C)c1,-2.7%,x,6.2%[59 µM],37.2%,1.0%
CCC(C)NCCOCCOc1ccc(Cl)c(C)c1C (stereo unspecified),-25.3%,12.7%,u,u,3.55µM*
O=C(C(=O)N1CCN(c2ccccc2Cl)CC1)c1c[nH]c2ccccc12,50.1µM*,x,-5.5%,7.2%[57 µM],u
O=C1c2cccc3cccc(c23)C(=O)N1OS(=O)(=O)c1ccc(Br)cc1,0.8%,6.0%,-2.7%,4.7%,-25.3%
CCOC(=O)C(C)Sc1nc(-c2ccco2)cc(C(F)(F)F)c1C#N (stereo unspecified),19.2%,12.4%,39.8µM*,47.2%,-10.0%
COc1ccc(/C=C2/C(=O)N(c3ccccc3)N=C2C)cc1Br,12.6µM*,x,35.5µM*,22.4µM*,17.8µM*
Cc1ccc(NC(=O)NCC(c2ccccc2)N(C)C)cc1 (stereo unspecified),-19.1%,x,-1.4%,28.2%,-11.3%
O=C(CCC(=O)c1cccs1)NCc1cccc(Cl)c1,7.6%,5.5%,1.3%[59 µM],22.9%,-7.6%
COc1ccc(CCNc2nc(-c3ccc(NC(C)=O)cc3)cs2)cc1OC,u,x,u,-30.4%,-33.8%
CCN(CC)c1ccc(/C=N/NC(=O)c2cccc(S(=O)(=O)N3CCOCC3)c2)c(O)c1,1.2%,-2.4%,28.9%,-0.6%,-33.7%
CC(=O)N1CCC(N(C(=O)Nc2ccc(C)c(F)c2)C(C)C)CC1,-3.9%,x,-35.2%[59 µM],9.3%,-27.5%
Cc1cc(C)nc(Nc2n[nH]c(-c3ccccc3Br)n2)n1,-31.7%,x,u,28.8%,-2.5%
O=C(c1cc(N2C(=O)C3C4CCC(C4)C3C2=O)ccc1Cl)N1CCN(c2ccc(F)cc2)CC1 (stereo unspecified),-11.8%,3.9%,u,0.0%,-26.9%
SMILES,BAZ2B block,L3MBTL1 block,G9a inh,HP1b binding inh,JMJD2A Tudor
Cc1ccc(OCCn2cnc3c2c(=O)n(C)c(=O)n3C)cc1,0.8%,x,44.7µM*,29.4%,-5.7%
Clc1ccc2c(N/N=C/c3ccccc3Br)ccnc2c1,-4.8%,2.2%,26.8%[59 µM],3.6%,u
CN(CCCNC(=O)Cn1ncc2c([nH]c3ccccc32)c1=O)Cc1ccccc1,u,x,-34.4%[59 µM],-9.5%,-32.7%
CSc1ccc(S(=O)(=O)Nc2ccc(F)cc2)cc1,2.6%,6.0%,16.8%[59 µM],15.8%,-6.7%
COc1cccc(N=c2oc3cc(O)ccc3cc2C(=O)NCC2CCCO2)c1 (stereo unspecified),35.5µM*,-19.7%,-10.4%,8.5%,-35.5%
C#CCOCCOCCOCCNc1nc(N2CCN(C(=O)[C@H]([C@@H](C)O)n3cc(CCCCN)nn3)CC2)nc(N2CCN(C(=O)[C@H]([C@@H](C)CC)n3cc(CCCN=C(N)N)nn3)CC2)n1,u,-4.1%,50.1µM*,19.2%,-27.8%
